Measurements reported in PubChem BioAssay (EPA / NIEHS).
Values joined by “and” are separate entries in the source; they are usually repeats but may differ in a detail not shown here. Equal entries are not always repeated. Some structures have more than one record in an assay (separate samples or runs), and their calls can disagree. Active and inactive are the calls of the source. Rule for the calls: active = hit-call score of the fitted dose curve at least 0.9, where 1 is the maximum; inactive = score below 0.9.

Assay: APR_HepG2_MitoticArrest_24hr: Apredica 24-hour HepG2 Assay for Mitotic Arrest (AID 2282910)
Conditions: high-content imaging, actives raise or lower the signal
Description: APR_HepG2_24hr is a cell-based, multiplexed-readout assay that uses HepG2, a human liver cell line, with measurements taken at 24 hours after chemical dosing in a 384-well plate.APR_HepG2_MitoticArrest_24hr is one of 10 assay component(s) measured or calculated from the APR_HepG2_24hr assay. It is designed to make measurements of cell phenotype, a form of morphology reporter, as detected with fluorescence intensity signals by HCS Fluorescent Imaging technology.Data from the assay component APR_HepG2_MitoticArrest_24hr was analyzed into 1 assay endpoint. This assay endpoint, APR_HepG2_MitoticArrest_24hr, was analyzed with bidirectional fitting relative to DMSO as the negative control and baseline of activity. Using a type of morphology reporter, measures of protein for gain or loss-of-signal activity can be used to understand the signaling at the pathway-level as they relate to the gene . Furthermore, this assay endpoint can be referred to as a primary readout, because this assay has produced multiple assay endpoints where this one serves a signaling function. To generalize the intended target to other relatable targets, this assay endpoint is annotated to the cell cycle intended target family, where the subfamily is arrest.
Cells were treated with dimethyl sulfoxide (DMSO) as a solvent control at a final concentration of 0.5% v/v or with compounds in DMSO with a resulting final DMSO concentration of 0.5% v/v. Compound treatment was done at concentrations of 0.39, 0.78, 1.56, 3.12, 6.24, 12.5, 25, 50, 100, and 200 uM in duplicate on each plate. Cells were treated with compounds for 1, 24, or 72 hr. Carbonyl […] m-chloro-phenylhydrazone (CCCP) and taxol were used as positive controls for mitochondrial function and cytoskeletal stability, respectively; DMSO served as the negative control for this experiment. Cells were fixed by the direct addition of 50 uL formaldehyde in Hank's Balanced Salt Solution (HBSS) to a final concentration of 3.7%. After incubation in the fixation medium for 30 min at room temperature (293-298 K), cells were rinsed twice with HBSS and treated with cell permeabilization buffer (16 uL of 0.5% Triton X-100) for 10 min at room temperature (293-298 K) before labeling. For mitochondrial membrane potential and mitochondrial measurements, pre-fixed cells were incubated with 50 uL of MitoTracker Red CMXRos (Invitrogen) at a concentration of 250 nM for 30 min before fixation. In the remaining cases, post-fixed cells were labeled by incubation with a multiplexed mixture of primary antibodies in HBSS for 60 min at room temperature (293-298 K) to detect immunoreactivity of c-Jun (1:500), phospho-histone H3 (1:100), phospho-histone H2A.x (1:200), p53 (1:400), alpha-tubulin (1:200) and Hoechst 33342 (2 ug/mL). Cells were labeled for multiplexed imaging on two separate plates: a) Hoechst 33342, MitoTracker Red, phospho-histone H3, and alpha-tubulin, and b) Hoechst 33342, phospho-histone H2A.x, and c-Jun. A final rinse with HBSS (50 uL) was performed before analysis. The primary and secondary antibodies for the proteins were phospho-histone H3 (rabbit anti-phospho-histone H3 and FITC-donkey anti-rabbit IgG), phospho-histone H2A.x (mouse anti-phospho-histone H2A.x and FITC-donkey anti-mouse IgG), c-Jun (rabbit anti-phospho-c-Jun and Cy3-donkey anti-rabbit IgG), p53 (sheep anti-p53 and Cy5-donkey anti-sheep IgG), alpha-tubulin (mouse anti-alpha-tubulin and Cy5-donkey anti-mouse IgG). These antibodies are available as the CellCiphr HepG2 assay kit (Millipore).Digital images of each well were captured using a Cellomics ArrayScan VTI (Thermo Scientific Cellomics) (0.8 NA objective, 0.63x optical coupler, and XF-93 filter set) at 20x magnification. The images were acquired using the autofocus feature of the ArrayScan instrument, which entails the following steps. First, the camera focuses on channel 1 (Hoechst 33342), where nuclei are identified. Second, a Z offset of 1 um is used for capturing mitochondria (MitoTracker Red). […]

**Q.** Which outcome does the source give for `COc1cc(OC)nc(NC(=O)NS(=O)(=O)c2cc(NC=O)ccc2C(=O)N(C)C)n1` here?
**A.** inactive

**Q.** For `CCC(C)(C)C(=O)OC1=C(c2ccc(Cl)cc2Cl)C(=O)OC12CCCCC2`, which outcome is on record?
**A.** inactive

**Q.** Which AC50 does the source give for `Oc1cc(Cl)ccc1Oc1ccc(Cl)cc1Cl` here?
**A.** 61.6 µM (active) and 63.6 µM (active)

**Q.** And the outcome?
**A.** inactive

**Q.** Which outcome does the source give for `COC(=O)c1ccccc1S(=O)(=O)NC(=O)Nc1nc(C)nc(OC)n1` here?
**A.** inactive

**Q.** For `CC(C)(C)C(O)/C(=C\c1ccc(Cl)cc1Cl)n1cncn1` (stereo not given), which outcome is on record?
**A.** inactive

**Q.** For `CCN(CC)C(=O)SCc1ccc(Cl)cc1`, which outcome is on record?
**A.** inactive

**Q.** Which outcome does the source give for `CC(C)N(C(=O)COc1nnc(C(F)(F)F)s1)c1ccc(F)cc1` here?
**A.** inactive

**Q.** Which outcome does the source give for `O=C(NC(=O)c1c(F)cccc1F)Nc1ccc(OC(F)(F)C(F)OC(F)(F)F)c(Cl)c1` (stereo not given) here?
**A.** inactive

**Q.** Which outcome does the source give for `O=C(O)CCCOc1ccc(Cl)cc1Cl` here?
**A.** inactive

**Q.** With `CCCN(CCC)c1c([N+](=O)[O-])cc(C(F)(F)F)cc1[N+](=O)[O-]` as the compound, how does the outcome read?
**A.** inactive

**Q.** With `N#Cc1c(Cl)c(Cl)c(Cl)c(C#N)c1Cl` as the compound, how does the outcome read?
**A.** inactive

**Q.** With `COc1nn(CSP(=S)(OC)OC)c(=O)s1` as the compound, how does the outcome read?
**A.** inactive

**Q.** For `N#CN`, which outcome is on record?
**A.** inactive

**Q.** For `CNC(=O)/C=C(\C)OP(=O)(OC)OC`, which outcome is on record?
**A.** inactive

**Q.** Which AC50 does the source give for `CC[C@H](C)[C@H]1O[C@]2(C=C[C@@H]1C)C[C@@H]1C[C@@H](C/C=C(\C)[C@@H](O[C@H]3C[C@H](OC)[C@@H](O[C@H]4C[C@H](OC)[C@@H](O)[C@H](C)O4)[C@H](C)O3)[C@@H](C)/C=C/C=C3\CO[C@@H]4[C@H](O)C(C)=C[C@@H](C(=O)O1)[C@]34O)O2` (tested in a mixture with another compound) here?
**A.** 111 µM (active)

**Q.** With `COP(=S)(OC)Oc1ccc(SC)c(C)c1` as the compound, how does the outcome read?
**A.** inactive

**Q.** For `CC1(C)C(C=C(Cl)Cl)C1C(=O)OC(C#N)c1ccc(F)c(Oc2ccccc2)c1` (stereo not given), which outcome is on record?
**A.** inactive

**Q.** Which outcome does the source give for `OCCOc1ccccc1` here?
**A.** inactive

**Q.** Which AC50 does the source give for `CCC(C)(NC(=O)c1cc(Cl)c(C)c(Cl)c1)C(=O)CCl` (stereo not given) here?
**A.** 8.8 µM (active)

**Q.** For `O=S(=O)(O)C(F)(F)C(F)(F)C(F)(F)C(F)(F)C(F)(F)C(F)(F)C(F)(F)C(F)(F)F`, which AC50 is on record?
**A.** 106 µM (active) [middle of 5 runs]

**Q.** Which outcome does the source give for `Oc1ccc(Cl)cc1Cc1ccccc1` here?
**A.** inactive

**Q.** And the AC50?
**A.** 43.1 µM (active) and 76.7 µM (active) and 54 µM (active)

**Q.** For `COP(=O)(OC)OC=C(Cl)Cl`, which outcome is on record?
**A.** inactive

**Q.** For `CCOC1Oc2ccc(OS(C)(=O)=O)cc2C1(C)C` (stereo not given), which outcome is on record?
**A.** inactive

**Q.** With `CNC(=O)Oc1cccc(N=CN(C)C)c1` as the compound, how does the outcome read?
**A.** inactive

**Q.** For `CC(C)(C)C(O)C(Oc1ccc(Cl)cc1)n1cncn1` (stereo not given), which outcome is on record?
**A.** inactive

**Q.** Which outcome does the source give for `O=C(O)COc1ccc(Cl)cc1Cl` here?
**A.** inactive

**Q.** With `C#CCN1C(=O)COc2cc(F)c(N3C(=O)C4=C(CCCC4)C3=O)cc21` as the compound, how does the outcome read?
**A.** inactive

**Q.** Which outcome does the source give for `CCC(C)Nc1c([N+](=O)[O-])cc(C(C)(C)C)cc1[N+](=O)[O-]` (stereo not given) here?
**A.** inactive

**Q.** For `O=C(O)C(F)(F)C(F)(F)C(F)(F)C(F)(F)C(F)(F)C(F)(F)C(F)(F)F`, which outcome is on record?
**A.** inactive

**Q.** With `CCc1ccc(C(=O)NN(C(=O)c2cc(C)cc(C)c2)C(C)(C)C)cc1` as the compound, how does the outcome read?
**A.** inactive

**Q.** For `CCS(=O)(=O)c1cccnc1S(=O)(=O)NC(=O)Nc1nc(OC)cc(OC)n1`, which outcome is on record?
**A.** inactive

**Q.** For `CN1CSC(=S)N(C)C1`, which AC50 is on record?
**A.** 27 µM (active)

**Q.** For `CCOc1nc(NC)nc(NC(=O)NS(=O)(=O)c2ccccc2C(=O)OC)n1`, which outcome is on record?
**A.** inactive

**Q.** Which outcome does the source give for `O=C(Nc1ccccc1)Nc1cnns1` here?
**A.** inactive

**Q.** With `C[C@H]1[C@H](c2ccc(Cl)cc2)SC(=O)N1C(=O)NC1CCCCC1` as the compound, how does the outcome read?
**A.** inactive

**Q.** Which AC50 does the source give for `CCOCN(C(=O)CCl)c1c(C)cccc1CC` here?
**A.** 17.9 µM (active)

**Q.** Which outcome does the source give for `O=[N+]([O-])/N=C1\NCCN1Cc1ccc(Cl)nc1` here?
**A.** inactive

**Q.** Which outcome does the source give for `CNC(=O)Oc1ccccc1OC(C)C` here?
**A.** inactive
